# Inconclusive results are not listed. Values without a mark were called inactive. Activity calls are given as the source filed them. Calls come from the whole dose curve.
# Assay: p53 small molecule agonists, cell-based qHTS assay with rat liver microsomes (AID 1963578)
# Settings: HCT-116 p53RE-bla, beta-lactamase ratio, 16 h; series mostly up to 66 µM; activation: at the top concentration
# Source text: U.S. Tox21 Program National Center for Advancing Translational Sciences [NCATS] Division of Preclinical Innovation [DPI] U.S. Environmental Protection Agency [EPA] National Institutes of Environmental Health Sciences [NIEHS] National Toxicology Program [NTP] U.S. Food and Drug Administration [FDA] Tox21 Assay Overview: p53, a tumor suppressor protein, is activated following cellular insult, including DNA damage and other cellular stresses. The activation of p53 regulates cell fate by inducing DNA repair, cell cycle arrest, apoptosis, or cellular senescence. The activation of p53, therefore, is a good indicator of DNA damage and other cellular stresses. […] The activation of the reporter gene under culture conditions can be detected by fluorescence intensity. This cell line was used to screen the Tox21 10K compound library in the condition of presence of rat liver microsomes and to identify agonists that activate the p53 signaling pathway after in vitro metabolic activation (Ooka et al., Archive of Toxicology 96:1975-1987, 2022).
# Tox21 Assay Protocol Summary: The p53RE-bla cells were dispensed at 4,000cells/3ul/well in 1536-well black-clear bottom plates. After the assay plates were incubated at 37 C, 5% CO2 incubator for 5 hours, 23 nL of compounds dissolved in DMSO, positive controls or DMSO only was transferred to the assay plate. Following compound addition, 3 uL of rat liver microsomes (Molecular Toxicology, Boone, NC) at final concentration of 0.5 mg/mL and 1uL of Beta-Nicotinamide adenine dinucleotide 2-phosphate (NADPH) at final concentration of 0.5 mg/mL were transferred to the assay plate. The plates were incubated at 37 C for 16 hours. 1 uL of LiveBLAzer detection mixture was added to each well and the plates were incubated at room temperature in the dark for 2 h.
# % is set by controls: 0 for no effect and ±100 for the full control effect.
SMILES,activation,Potency
CCCCO,1.66%,–
Oc1ccc(Cl)cc1C1CCCC1,0.39%,–
CCCCCC[C@@H](O)C/C=C\CCCCCCCC(=O)O,5.12%,–
CC(=O)S[C@@H]1CC2=CC(=O)CC[C@]2(C)[C@H]2CC[C@@]3(C)[C@@H](CC[C@@]34CCC(=O)O4)[C@H]12,3.85%,–
CC1(C)O[C@@H]2C[C@H]3[C@@H]4CCC5=CC(=O)CC[C@]5(C)[C@@]4(F)[C@@H](O)C[C@]3(C)[C@]2(C(=O)CCl)O1,-0.0213% [at 30.3 µM],–
COC(=O)C1=C(C)NC(C)=C(C(=O)OCC(C)=O)C1c1ccccc1[N+](=O)[O-] (stereo not given),0.687% [at 30.3 µM],–
CCN(CC)c1ccc2c(c1)Oc1cc(N(CC)CC)ccc1C21OC(=O)c2ccccc21,0.698% [at 30.3 µM],–
CC1(C)O[C@@H]2C[C@H]3[C@@H]4CCC5=CC(=O)C=C[C@]5(C)[C@H]4[C@@H](O)C[C@]3(C)[C@]2(C(=O)CO)O1,4.12% [at 30.3 µM],–
CCn1c(=O)c2c(nc(/C=C/c3ccc(OC)c(OC)c3)n2C)n(CC)c1=O,2.14% [at 30.3 µM],–
CN(C)c1ccc(N=NS(=O)(=O)O)cc1,12.6%,–
Oc1c(I)cc(Cl)c2cccnc12,–,inactive
CCCCC(CC)CNC(=O)CC(C)OC(=O)CCC(=O)O (stereo not given),1.18% [at 30.3 µM],–
C=C(C)C(=O)OCCOCCOCCOCCOC(=O)C(=C)C,11.6%,–
CCC(C)(C)c1cc(O)c(C(C)(C)CC)cc1O,0.41%,–
CC(C)(c1ccccc1)c1ccccc1,0.799%,–
CCN(CC)CCNc1ccc(CO)c2sc3ccccc3c(=O)c12,19.3% [at 30.3 µM],–
O=C(Nc1ccc(Cl)cc1)Nc1ccc(Cl)c(C(F)(F)F)c1,-5.56% [at 30.3 µM],–
NC(CSCC(=O)O)C(=O)O (stereo not given),-0.243% [at 30.3 µM],–
CN1CCN2c3ccccc3Cc3ccccc3C2C1 (stereo not given),6.57% [at 30.3 µM],–
CC[C@H]1O[C@]2(CC[C@@H]1C)C[C@@H]1C[C@@H](C/C=C(\C)C[C@@H](C)/C=C/C=C3\CO[C@@H]4[C@H](O)C(C)=C[C@@H](C(=O)O1)[C@]34O)O2,-7.34%,–

SMILES,activation,Potency
Cc1cc(O)c2c(O)c3c(O)cccc3cc2c1,2.09% [at 30.3 µM],–
Nc1ccn(C2CO[C@H](CO)O2)c(=O)n1 (stereo not given in full),0.432% [at 30.3 µM],–
NC1=NCC2c3ccccc3Cc3ccccc3N12 (stereo not given),8% [at 30.3 µM],–
Cc1c[nH]c(=O)[nH]c1=O,-0.0434%,–
Nc1nnc(-c2ccc([N+](=O)[O-])o2)o1,-1.76%,–
CCCOC(=O)CCCCC(=O)OCCC,7.1%,–
CCCCCOC(=O)Nc1nc(=O)n([C@@H]2O[C@H](C)[C@@H](O)[C@H]2O)cc1F,-1.28% [at 30.3 µM],–
C=CC(=O)OCCC#N,1.51%,–
CC(C)CCCCCCCOC(=O)c1ccc(C(=O)OCCCCCCCC(C)C)c(C(=O)OCCCCCCCC(C)C)c1,16.5%,–
O=[N+]([O-])c1cc(N(CCO)CCO)ccc1NCCO,–,inactive
Cc1cc(=O)oc2cc(N(C)C)ccc12,56.7%,–
O=C1NC2CCCCN2C12CCN(CCCN1c3ccccc3CCc3ccc(Cl)cc31)CC2 (stereo not given),-0.524% [at 30.3 µM],–
CCCCN(CCCC)CC(O)c1cc(Cl)cc2c1-c1ccc(Cl)cc1/C2=C/c1ccc(Cl)cc1 (stereo not given),-1.36% [at 30.3 µM],–
CC1CN(c2ccccc2)NC1=O (stereo not given),0.24%,–
O=C(Nc1ccc(S(=O)(=O)N2CCOCC2)cc1)c1cc(Cl)ccc1NS(=O)(=O)c1ccc(Cl)s1,-1.85% [at 30.3 µM],–
C(=C\c1ccccc1)/CN1CCN(C(c2ccccc2)c2ccccc2)CC1,1.68% [at 30.3 µM],–
C[C@@H](O[C@H]1OCCN(Cc2n[nH]c(=O)[nH]2)[C@H]1c1ccc(F)cc1)c1cc(C(F)(F)F)cc(C(F)(F)F)c1,0.106% [at 30.3 µM],–
CCc1ccc(C(c2ccc(CC)cc2)C(Cl)Cl)cc1,-1.06%,–
CC(C)CCOC(=O)/C=C/c1ccccc1,-2.06%,–
CCOC(=O)Nc1ccc2c(c1)N(C(=O)CCN1CCOCC1)c1ccccc1S2,-0.236% [at 30.3 µM],–

# — PubChem BioAssay (Tox21)
